Data from the supplement of paper PMC8285479.
Where a name gives a salt, the structure may show the parent alone. ± gives the standard deviation of the averaged measurements. Whole data set: some 1,900 compounds, median “normalised cell viability (NPI; 0 = phenylarsine oxide control, 1 = DMSO control)” near 1, cut for the lowest 2% near 0.039. What follows is part of a selection rich in the lowest values, with near analogues and random picks from the rest.

Test system: NCI-H1944
Experiment: normalised cell viability (NPI; 0 = phenylarsine oxide control, 1 = DMSO control) (fraction of DMSO control); NCI-H1944 is a non-small cell lung cancer line; higher = more viable cells (less compound toxicity)
Conditions: 6 days
[1] = glucocorticoid arm: hydrocortisone 2.75 uM co-treatment, compound 1 µM
[2] = glucocorticoid arm: hydrocortisone 2.75 uM co-treatment, compound 5 µM
[3] = glucocorticoid arm: hydrocortisone 2.75 uM pre-treated 2 days and continued, compound 1 µM
[4] = glucocorticoid arm: hydrocortisone 2.75 uM pre-treated 2 days and continued, compound 5 µM
[5] = glucocorticoid arm: vehicle, compound 1 µM
[6] = glucocorticoid arm: vehicle, compound 5 µM
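Further: CTB read-out in 384-well plates, triplicate wells, NPI normalised per plate against 1 µM phenylarsine oxide (0) and 0.1% DMSO (1) controls.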

SMILES | normalised cell viability [1] | normalised cell viability [2] | normalised cell viability [3] | normalised cell viability [4] | normalised cell viability [5] | normalised cell viability [6]
C#C[C@]1(O)CC[C@H]2[C@@H]3CCC4=Cc5oncc5C[C@]4(C)[C@H]3CC[C@@]21C [Danazol] | 0.998 ± 0.001 | 1 ± 0.021 | 0.991 ± 0.022 | 1.01 ± 0.027 | 1.007 ± 0.0058 | 1.013 ± 0.0058
C[C@]12CC[C@H](O)CC1=CC[C@@H]1[C@@H]2CC[C@]2(C)C(c3cccnc3)=CC[C@@H]12 [Abiraterone] | 1.043 ± 0.0058 | 1.18 ± 0.023 | 1.05 | 1.11 ± 0.025 | 0.848 ± 0.021 | 1.05 ± 0.011
O=C(NCCCNc1nc(Nc2cccc(NC(=O)N3CCCC3)c2)ncc1I)c1cccs1 | 0.9797 ± 0.0095 | 0.993 ± 0.027 | 0.9587 ± 0.0025 | 1.05 ± 0.017 | 0.71 ± 0.01 | 0.3133 ± 0.0023
c1ccc2c(-c3cnn4cc(-c5ccc(N6CCNCC6)cc5)cnc34)ccnc2c1 | 1.043 ± 0.0058 | 0.832 ± 0.14 | 1.04 ± 0.01 | 1.09 ± 0.021 | 1.01 ± 0.011 | 0.0214 ± 0.0048
Nc1ncnc2c1nc(Br)n2C1OC2COP(=O)(O)O[C@@H]2C1O (some centres not stated) [8-Bromo-cAMP sodium] | 0.9863 ± 0.004 | 0.901 ± 0.017 | 0.983 ± 0.001 | 0.96 ± 0.016 | 0.9617 ± 0.0067 | 0.9647 ± 0.0093
Cc1nn(-c2ccccc2)c(C)c1C=NN1CCN(Cc2ccccc2)CC1 | 1.01 ± 0.01 | 0.991 ± 0.05 | 1.02 ± 0.011 | 0.9927 ± 0.0078 | 0.9987 ± 0.0023 | 0.996 ± 0.013
CNC(CC(=O)O)C(=O)O [NMDA (N-Methyl-D-aspartic acid)] | 1.006 ± 0.0069 | 1.03 ± 0.037 | 1.01 ± 0.032 | 1.01 ± 0.013 | 1.003 ± 0.0058 | 0.9973 ± 0.0025
FC(F)(F)c1cc(COC2CCCNC2c2ccccc2)cc(C(F)(F)F)c1 [L-733,060 hydrochloride] | 0.9863 ± 0.0067 | 0.843 ± 0.034 | 1 ± 0.014 | 0.993 ± 0.076 | 0.9957 ± 0.0067 | 0.928 ± 0.076
N/C(=N\C(=O)c1nc(Cl)c(N)nc1N)NCc1ccccc1 [Benzamil hydrochloride] | 1.023 ± 0.0058 | 1.04 ± 0.01 | 1.03 ± 0.011 | 1.05 ± 0.028 | 0.9897 ± 0.0045 | 1.02 ± 0.016
N/C(=N\C(=O)c1nc(Cl)c(N)nc1N)NCc1ccc(Cl)c(Cl)c1 [3',4'-Dichlorobenzamil hydrochloride] | 0.99 ± 0.0089 | 0.0646 ± 0.03 | 0.998 ± 0.013 | 0.862 ± 0.014 | 0.98667 ± 0.00058 | 0.0118 ± 0.0064
N=C(N)NC(=O)c1nc(Cl)c(N)nc1N [Amiloride hydrochloride] | 0.9737 ± 0.006 | 0.966 ± 0.023 | 0.991 ± 0.0052 | 0.992 ± 0.025 | 0.9947 ± 0.0084 | 1.003 ± 0.0064
CCCCCCCCCCCCCCCCCC(=O)NCC(COP(=O)([O-])OCC[N+](C)(C)C)OCC (racemic) [rac-2-Ethoxy-3-octadecanamido-1-propylphosphocholine] | 1.017 ± 0.0058 | 1.04 ± 0.011 | 1.01 ± 0.011 | 1.04 ± 0.021 | 0.9997 ± 0.0091 | 1.002 ± 0.0067
CCCCOc1cc(CC2CNC(=O)N2)ccc1OC (configuration not stated) | 1.01 ± 0.01 | 1.01 ± 0.021 | 1.01 ± 0.011 | 1.01 ± 0.021 | 1.013 ± 0.0058 | 1.013 ± 0.0058
COC(=O)C[C@](O)(CCCC(C)(C)O)C(=O)O[C@@H]1C(OC)=C[C@]23CCCN2CCc2cc4c(cc2[C@H]13)OCO4 [Omacetaxine mepesuccinate] | 0.00277 ± 0.001 | 1.08 ± 0.026 | 0.0391 ± 0.002 | 1.03 ± 0.021 | 0.00151 ± 0.00092 | 1.017 ± 0.0058
O=c1[nH]c2cc(Cl)c(Cl)cc2[nH]c1=O [6,7-Dichloroquinoxaline-2,3-dione] | 1.01 ± 0.011 | 1.04 ± 0.011 | 1.003 ± 0.0061 | 1.04 ± 0.021 | 0.989 ± 0.007 | 1.002 ± 0.0068
NC(=O)c1cc[n+](CC2=C(C(=O)O)N3C(=O)[C@@H](NC(=O)C(c4ccccc4)S(=O)(=O)[O-])[C@H]3SC2)cc1 (some centres not stated) [Cefsulodin sodium salt hydrate] | 1.01 | 1.013 ± 0.0058 | 1.02 | 1.01 ± 0.014 | 0.997 ± 0.013 | 0.9997 ± 0.0096

SMILES | normalised cell viability [1] | normalised cell viability [2] | normalised cell viability [3] | normalised cell viability [4] | normalised cell viability [5] | normalised cell viability [6]
CCc1cnn2c(NCc3ccc[n+]([O-])c3)cc(N3CCCC[C@H]3CCO)nc12 | 0.0547 ± 0.0038 | 0.0409 ± 0.0039 | 0.144 ± 0.004 | 0.153 ± 0.0068 | 0.0139 ± 0.0022 | 0.00878 ± 0.0013
Oc1cc2c(cc1O)C(c1ccccc1)CNCC2 (racemic) | 0.987 ± 0.014 | 0.982 ± 0.013 | 0.982 ± 0.023 | 0.972 ± 0.011 | 0.992 ± 0.0044 | 0.9913 ± 0.0021
OC(CN1CCC(Cc2ccc(F)cc2)CC1)c1ccc(Cl)cc1 (configuration not stated) [Eliprodil] | 0.9487 ± 0.0064 | 0.9277 ± 0.0051 | 0.9827 ± 0.0091 | 0.971 ± 0.0076 | 0.9973 ± 0.0046 | 0.9967 ± 0.0058
Cc1ccc(NC(=O)c2ccc(CN3CCN(C)CC3)cc2)cc1Nc1nccc(-c2cccnc2)n1 | 1.043 ± 0.0058 | 1.1 ± 0.032 | 1.04 ± 0.011 | 1.05 ± 0.01 | 0.9957 ± 0.004 | 1 ± 0.014
Cc1ccc(NC(=O)c2ccc(CN3CCN(C)CC3)cc2)cc1Nc1nccc(-c2cccnc2)n1 [Imatinib (Gleevec)] | 1.05 ± 0.017 | 1.14 ± 0.015 | 1.037 ± 0.0058 | 1.1 ± 0.01 | 1.01 ± 0.015 | 1.033 ± 0.0058
CC(=O)Nc1ccc(C(=O)Nc2ccccc2N)cc1 | 1.02 ± 0.011 | 1.063 ± 0.0058 | 1.033 ± 0.0058 | 1.06 ± 0.011 | 0.9833 ± 0.0057 | 0.906 ± 0.052
COc1ccc(C(=O)NCc2cccnc2)cc1C(=O)NCc1cccnc1 [Picotamide] | 0.989 ± 0.017 | 0.992 ± 0.004 | 0.867 ± 0.26 | 1 ± 0.016 | 1.007 ± 0.0058 | 1.003 ± 0.0064
CC(=O)Nc1ccc(C(=O)Nc2ccccc2N)cc1 [CI994 (Tacedinaline)] | 0.9813 ± 0.0093 | 1.03 ± 0.029 | 0.999 ± 0.012 | 1.02 ± 0.02 | 0.9707 ± 0.0072 | 0.9157 ± 0.008
Nc1ccccc1NC(=O)c1ccc(CNc2nccc(-c3cccnc3)n2)cc1 [Mocetinostat (MGCD0103)] | 1.033 ± 0.0058 | 0.00494 ± 0.0024 | 1.02 ± 0.02 | 0.0153 ± 0.0051 | 0.585 ± 0.02 | 0.00194 ± 0.00024
Cc1ccc(NC(=O)c2ccc(CN3CCN(C)CC3)cc2)cc1Nc1nccc(-c2cccnc2)n1 [Imatinib Mesylate] | 1.05 ± 0.015 | 1.14 ± 0.021 | 1.05 ± 0.015 | 1.1 ± 0.032 | 1.01 ± 0.01 | 1.03 ± 0.011
Cc1cc(NC(=O)c2cccc(NC(=O)/C=C/CN(C)C)c2)ccc1Nc1nccc(-c2cccnc2)n1 | 0.989 ± 0.016 | 0.943 ± 0.017 | 1.007 ± 0.0058 | 0.917 ± 0.026 | 0.959 ± 0.011 | 0.702 ± 0.033
Nc1ccccc1NC(=O)c1ccc(CNC(=O)OCc2cccnc2)cc1 [Entinostat] | 0.925 ± 0.019 | 0.0313 ± 0.0074 | 0.962 ± 0.013 | 0.0766 ± 0.011 | 0.348 ± 0.03 | 0.00136 ± 0.00059
Nc1ccccc1NC(=O)c1ccc(CNC(=O)OCc2cccnc2)cc1 [Entinostat (MS-275)] | 1.05 ± 0.015 | 0.184 ± 0.004 | 1.023 ± 0.0058 | 0.302 ± 0.018 | 0.866 ± 0.026 | 0.02 ± 0.0035
COc1cc2c(cc1OC)[C@@H](c1ccccc1)CN(C)CC2 | 0.9913 ± 0.006 | 1.023 ± 0.0058 | 1.02 ± 0.011 | 1.01 ± 0.019 | 0.9883 ± 0.0015 | 0.9863 ± 0.0055
Nc1nc(N)c(N=O)c(OCC2CCCCC2)n1 | 1.02 ± 0.011 | 1.05 ± 0.017 | 1.037 ± 0.0058 | 1.023 ± 0.0058 | 1 | 0.978 ± 0.019
Clc1ccc(C2(c3ccc(-c4cn[nH]c4)cc3)CCNCC2)cc1 | 0.968 ± 0.012 | 0.9977 ± 0.0021 | 0.975 ± 0.011 | 1.006 ± 0.0075 | 0.9947 ± 0.0051 | 0.939 ± 0.015
